Each structure is given as a SMILES string. About 83,000 compounds went through this panel and 20% of them were active in at least one assay; those are over-represented in the sample as a whole.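 Growth was measured after 48 h exposure to one concentration of compound in 96-well plates. Values under 10 count as active.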 Values without a mark were called inactive. Calls of active or inactive are those of the source.

This experiment concerns MDA-MB-468 breast. The experiment can be described thus: NCI-60 one-dose screen, 48 h (100 = growth as untreated, 0 = no growth, -100 = all killed). As to conditions: 10 µM unless noted.
With `O=C(N/N=C/c1ccc(Cl)cc1Cl)c1ccc2nc(-c3ccc(Cl)cc3)[nH]c2c1`, the growth was -44.1% (active). Take `COc1ccc(/C=N/NC(=O)Cn2c(-c3ccc(S(C)(=O)=O)cc3)nc3ccccc32)cc1`: the growth is 98.3%. Under `COc1cc(C(=O)c2cnc(-c3cccc4[nH]ccc34)[nH]2)cc(OC)c1OC` stands -2.51% (active).

The values above are taken from PubChem BioAssay (NCI).
